For 40 compounds, outcome and AC50 results are on record in PubChem BioAssay (EPA / NIEHS).

The source made the active and inactive calls. How the source made its calls: active means hit-call score of the fitted dose curve at least 0.9, where 1 is the maximum; inactive means score below 0.9.

A short description of this assay: ATG_ERE_CIS: Attagene CIS-FACTORIAL HepG2 Assay for Estrogen Response Element (ERE) (AID 2282940). The settings on record: HepG2 ERE cis-reporter, Attagene RNA transcript; actives raise or lower the signal. How it is done: ATG_CIS is a cell-based, multiplexed-readout assay that uses HepG2, a human liver cell line, with measurements taken at 24 hours after chemical dosing in a 24-well plate.ATG_ERE_CIS is one of 52 assay component(s) measured or calculated from the ATG_CIS assay. It is designed to make measurements of mRNA induction, a form of inducible reporter, as detected with fluorescence intensity signals by Reverse transcription polymerase chain reaction (RT-PCR) and Capillary electrophoresis technology.Data from the assay component ATG_ERE_CIS was analyzed into 1 assay endpoint. This assay endpoint, ATG_ERE_CIS, was analyzed with bidirectional fitting relative to DMSO as the negative control and baseline of activity. Using a type of inducible reporter, measures of mRNA for gain or loss-of-signal activity can be used to understand the reporter gene at the transcription factor-level as they relate to the gene ESR1. Furthermore, this assay endpoint can be referred to as a primary readout, because this assay has produced multiple assay endpoints where this one serves a reporter gene function. To generalize the intended target to other relatable targets, this assay endpoint is annotated to the nuclear receptor intended target family, where the subfamily is steroidal.
Human liver HepG2 cells are transiently transfected with multiple reporter transcription units (MRTUs) in 6-well plates using FuGene 6 reagent (Roche; 3 ml FuGene/1 mg DNA). The MRTU constructs are regulated by a cis-regulating element (promoter). […] A major difference between the CIS and TRANS system is that in CIS activities of endogenous TFs are measured, whereas the TRANS assay evaluates changes in activities of exogenous, chimeric NR-Gal4 proteins. […] At the end of 24 hour incubation, total RNA was isolated using TriZol reagent (Invitrogen). The isolated RNA is then reverse-transcribed using oligo(dT) primer and Mo-MLV reverse transcriptase (Invitrogen) with DNAse I (Ambion) treatment for 30 min. The one-tenth of the produced cDNA was amplified by PCR using Taq DNA polymerase (Invitrogen) and two reporter sequence-specific primers. The PCR products were fluorescently labeled by primer extension with 6-arboxyfluorescein (6-FAM) 5'-labeled reporter sequence-specific primer (2 min at 95 C, 20 s at 68 C and 10 min at 72 C) and these products were digested with 5U of HpaI (New England Biolabs) for 2h at 37 C. The fragments were purified using Qiaquick PCR columns (Qiagen), analyzed on an ABI 3130xL genetic analyzer (Applied Biosystems) with peak positions identified by using a set of X-rhodamine (ROX)-labeled MapMarker1000 molecular weight standards (BioVentures). The raw capillary electrophoresis data was processed using Attagraph software (Attagene).
For the compound `C[Si](C)(CCCN)O[Si](C)(C)CCCN`, the outcome was inactive.

In general, AC50 refers to the concentration at which the activity in the assay is half-maximal. With `CC(C)(C)C(=O)C=Cc1ccc(Cl)cc1`, the AC50 is 155 µM (active).

Take `NCCCN1CCN(CCCN)CC1`: the compound was classed as inactive.

`O=C1C(N(CO)C(=O)NCO)N(CO)C(=O)N1CO` (stereo not given): the result was inactive.

As for `OCCCS`, the result was inactive.

Consider `N#CCc1ccc(Cl)cc1Cl`, for which the compound was classed as inactive.

For `CC(=O)OC(C)C`, the compound was called inactive.

Consider `Nc1ccc(-c2ccc(F)cc2)cc1`, for which the half-maximal activity concentration (AC50) is 18.2 µM (active).

Turning to `Cc1cc(O)c(Cl)c(C)c1Cl`, the AC50 was 28.3 µM (active).

As to `c1ccc(CCCc2ccncc2)cc1`, the outcome was inactive.

As to `Nc1ccc2cc3ccccc3cc2c1`, the AC50 is 8.48 µM (active).

For `C=CC(C)(CCC=C(C)C)OC(=O)CC(C)C` (stereo not given), the AC50 was 74.1 µM (active).

With `COc1c2ccoc2cc2oc(=O)ccc12`, the compound was classed as inactive.

Regarding `Cc1ccc(C(C)(C)C)cc1`, the call was inactive.

For the compound `C=COCCCC`, the compound was classed as inactive.

As to `[Cl][Nd]([Cl])[Cl]`, the outcome was inactive.

For the compound `CC(C)(C)c1ccc(N)cc1`, the AC50 was 59.9 µM (active).

Turning to `NC(=O)NNC(N)=O`, the outcome was inactive.

As for `C=C1C2CCC(C2)C1(C)C` (stereo not given), the result was inactive.

As for `Nc1ccc(N)c(Cl)c1`, the concentration at half-maximal activity (AC50) is 2.65 µM (active).

As for `CO[Si](OC)(OC)c1ccccc1`, the compound was called inactive.

In the case of `CCCCC(CC)CCC(CC(C)C)OS(=O)(=O)O` (stereo not given), the result was inactive.

Consider `C=CC=CC=CCCCCC`, for which the outcome was inactive.

As to `OCCNCc1ccccc1`, the compound was called inactive.

In the case of `CCCCCCCOC(=O)CCC`, the compound was called inactive.

Consider `CC(=O)Nc1ccc2c(c1)Cc1cc(NC(C)=O)ccc1-2`, for which the outcome was inactive.

For `CCO[Si](C)(OCC)OCC`, the outcome was inactive.

Regarding `C1=Cc2ccccc2C1`, the AC50 is 44.3 µM (active).

For the compound `NC(=O)c1ccccc1O`, the outcome was inactive.

Regarding `C[C@]12CCC(=O)C=C1CC[C@@H]1[C@@H]2C(=O)C[C@@]2(C)[C@H]1CC[C@]2(O)C(=O)CO`, the compound was classed as inactive.

Consider `O=C(Oc1ccccc1)c1ccc2ccccc2c1O`, for which the half-maximal activity concentration (AC50) was 31.2 µM (active).

Take `c1ccc2c(c1)ccc1cc3c(ccc4ccccc43)cc12`: the concentration at half-maximal activity (AC50) was 0.18 µM (active).

For `O=S(=O)(O)c1cc(S(=O)(=O)O)c2ccc3c(S(=O)(=O)O)cc(S(=O)(=O)O)c4ccc1c2c43`, the result was inactive.

As to `CC(=O)c1ccc[nH]1`, the compound was called inactive.

Regarding `CCCCCCCCCCCCCCCC(=O)OCC`, the call was inactive.

As for `CCc1c(C(=O)O)c(=O)cnn1-c1ccc(Cl)cc1`, the AC50 is 28.5 µM (active).

In the case of `O=C1CCCC1`, the compound was called inactive.

As to `CC(C)(Oc1ccc(C2CC2(Cl)Cl)cc1)C(=O)O` (stereo not given), the result was inactive.

For `CCCCCCCCCCc1ccccc1`, the compound was called inactive.

Take `CCN(CC)c1ccc(C(=O)c2ccccc2C(=O)O)c(O)c1`: the compound was classed as inactive.
